# Experimental data: the supplement of paper PMC10105736;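 active = MAPPIT score above the 99th percentile of random reference set scores in the same batch; inactive = at or below it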
# ± gives the standard deviation of the averaged measurements.
# B1: PGRP-LC (protein)
# chain: MPFSNETEMSQCSNAKRRVNDPLTGPKNCSTSSTDSGVILNDNVAAFRPEKETKDRGTGEGQFQSKSEEKTESKRISVEHTVNITTENVGKTSSPAVSIRSTTISVVSIDDNAIDSSSIDSDSEAEAEDYTVQKLGHQVTYPPNSSHLRDLNQGLTVISRHVAPGEAAVPPPNPLEAGIVAKQILNGNLAVATPTSPAGGATQGIGSIALTNSTDVTFGDKHFYEGPVTIQQFLIDNRDKWKPGEGPAGGQDNPAFNGGPSTNGSAPGSKHEDPAQTPPICPFLPNTVGRKAVTVTVVFVTLTFLLGIVLATTTNLFGKTLNQSKIRDDDDYRQNIPINSTIDLDNIGGGLILRFVERQQWLAQPPQKEIPDLELPVGLVIALPTNSENCSTQAICVLRVRLLQTYDIESSQKCDIAYNFLIGGDGNVYVGRGWNKMGAHMNNINYDSQSLSFAYIGSFKTIQPSAKQLSVTRLLLERGVKLGKIAPSYRFTASSKLMPSVTDFKADALYASFANWTHWS
# B2: Fs(2)Ket (protein)
# chain: MTSDIAMQLIAILEKTVSPDKNELLSAKNFLEQAAASNLPEFLKALSEILVNTANSAVARMAAGLQLKNHLTSKDEKVSQQYQDRWHQFPSEIRELIKNNILAALGTENTRPSCAAQCVAYVAVIELPINRWPMLIQTLVNKVVSEGSSEMHRESALEAIGYICQDIRFGVMENQSNDVLTAIIHGMRKVEPSNHVRLAATTALHNSLEFTKSNFEKDMERNFIMEVVCEATQCQDSQICVAALQCLVKIMTLYYQYMEPYMAQALFPITLAAMKSDNDAVALQGIEFWSNVCDEEIDLAIESQEATDQGRAPQRVSKHYARGALQFLTPVLVEKLTKQDECDDEDTWSPAKAASVCLMVLATCCEDEIVPHVLPFIKENIESPNWRFRDAAVMTFGSVLNGLETNTLKPLVEQAMPTLIRLMYDSSVIVRDTIAWTFGRICDIIPEAAINETYLQTLLECFVKSLKSEPRVAANVCWAFIGLSDAAWEAAVTNDGETPETYALSPYFEYIITQLLETTDRSDGAQANLRCAAYQALMDMIKNSPLDCYLVVQRTTLVILERLNQVMQMETQINNHSDRHQFNDLQSLLCATLQSVLRKVHEQDAPQISDAIMTALLTMFNSSAGKSGVVQEEAFLAVSTLVELLGAQFAKYMPAFKDFLVMGLKNFQEYQVCCAAVGLTGDIFRALKDLMVPYSNEIMTVLINNLTEPTIHRTVKPQVLSAFGDIALSIGNHFLPYLSMVLDMLRVASNLQTDANNFDMNEYINELRESILEAYTGIIQGLKGVDQTAHTDVMHMEPHLMHIISFIKRIAQEGDVSDSMLASAAGFIGDLCTSFGPRLYPLLDDAIITQFLAEGKRSKAQRTKMLCTWAVKEIKKINTQVITQ
# B3: Psc (protein)
# chain: MMTPESKAIQPAAATTKQTAEATATTTMAHTQQKSQLSTLAKTTTTTATNKAAKSVVSNANSSGNNSSKKLALSQSQKTTTTTTPPTTTTTTTAAAAAEATTNADKMQKQQQLKQQLFAACSIKVKSENTLATTANAALAAATTTTTTATPALATGKAAKTILENGIKKESTPPAVESVEASSSSSSSSSSSSSSSSSWPTTRRATSEDASSNGGASADEEKSEEDPTAAVAASSTATTTSDLATTSRPRPVLLTAVNPHIICHLCQGYLINATTIVECLHSFCHSCLINHLRKERFCPRCEMVINNAKPNIKSDTTLQAIVYKLVPGLYERELMRKRAFYKDRPEEAALATPEQRGDDTEHLIFSPSDDMSLSLEYAELGELKTDSEPELVDTLRPRYLQCPAMCRVSHLKKFVYDKFEIDAQRFSIDIMYKVKTIVLLDYYTLMDIAYIYTWKRDAPMRFYYRVYESPQPLVKPAPRRVLPLKLEKQERENQEQQLAVEVASSKVEPVSLPEDQKAEASIKVEEQESTREIVKEVIKDVAATPPTETLKLVINRNMLDKREKSHSPQMSSKSSSKSSPCTPVSSPSEPNIKLKIDLSKQNSVTIIDMSDPERREIVKPLKPEKESRSKKKDKDGSPKSSSSSSSSSSGERKRKSPSPLTVPPLTIRTERIMSPSGVSTLSPRVTSGAFSEDPKSEFLKSFALKPIKVKVESPERTLNNRAITPPSPSVQQSASPKSKGNNLDDSILMKPPSCMPPKSIASSKRKSKEPVKAVSKKQKLSPPLPTVDFKIRLPVTNGNSSGTASPKIEKPLMPPPAKPPMLAPRKLQPSAQFAPPPSPIHHHAGVQMSAPGNRTPIAKRYQPILPKASRPNPFANIPNDVNRLLKDAGTEIKSIGGGSVENNSNAAQKPHLYGPKGESKMGPPALPATTPSQGNKNVGKQAGNLPMSAPPNKGNSSNNYLNLALFNSSKCKGKEAPPGCRTPMYTPNSPIYSPSSPQYVPSYNIPTMPTYKYTPKPTPNSGSGNGGSGSYLQNMLGGGNGGSLGGLFPSPPTKSDQNTNPAQGGGGSSSATQSGGNNGIVNNNIYMPNEDAPEKQQVKVKSLLNSCNINIPSSLSITISRDNGDSSSPNNGQHPKHKSPVNNYIEIVKLPDQPQDQVQAAKEAQKRQSPPAAVPGHLAAKLPPPPPSKAIPSPQHLVSRMTPPQLPKVATPPPPSSPRVITPPKTSPPANAAKVTPLKPVLTPTQVDKKTPSPEKRTAAQMGSHSPTASENKSPKGGPAGVANSTGGAQNGDPAAKKFRPILPRQNGMPELAPKLPTLAPFVGFNPLQNPAAGKKVPPSKKSPNAGAAAHQSGQQKLVNGGQSQPAQQKTSPPAQKNQQQVKKVSKNPTPPPPSLPAVGKMMPHPVMHSQNAPLSIASSASAAAVASGQLDLSNFLKENLRRVHAAQAAQAAQVAAAANQSNMMYNLAQMGHMTPAMYNYQQAYFREQLSRMQRVGNEVFNDYLQKLKTAAATGGGGPVEGELKPMLPTVTLPSPGATPPAASPKTSPLPAGKLTAAATAPQTKGNSSSGAANARQQTAATGNNGATVPAASLPPATKSK
# B4: numb (protein)
# chain: MGNSSSHTHEPLERGFTRGKFGDVKNGKSASFRFSKKSPKKMDRLRRSFRDSFRRRKDRVPESSKPHQWQADEEAVRSATCSFSVKYLGCVEVFESRGMQVCEEALKVLRQSRRRPVRGLLHVSGDGLRVVDDETKGLIVDQTIEKVSFCAPDRNHERGFSYICRDGTTRRWMCHGFLACKDSGERLSHAVGCAFAVCLERKQRRDKECGVTMTFDTKNSTFTRTGSFRQQTLTERLAMATVGTNERSVDGPGSAMPGPPAATVKPFNPFAIERPHATPNMLERQSSFRLSTIGSQSPFKRQMSLRINDLPSNADRQRAFLTAAAGNPMQTPLRSVSPIAEVSPAKSAGADPLSAAAVAADSVSQLCQELSQGLSLLTQTDALLAAGEDLNFNNNRSINQNIIAAEKQVQHVHSYAPPTAQVTPRVASTTPTYQTLHSQSPSRSEQSIETSTELPNAEQWLGHVVRSTSPAAPKRPTYLANVGRAQTLASGTGAAVGGGGPDDPFDAEWVANVAAAKQLSPDLPIPSTARSPLARHSTNPFISPPKAPAQSFQVQL
# What was measured:
# Experiment in all cases: MAPPIT interaction score (arbitrary units); higher = stronger binary interaction signal, active = hit call of the paper
# PGRP-LC = conditions: pair source set: Lit-BM-16
# PCID2 = conditions: MAPPIT configuration: N-N; pair source set: Lit-BS-16
# Pc = conditions: pair source set: Lit-BM-16
# Past1 = conditions: MAPPIT configuration: N-N; pair source set: Lit-BM-16
# Rm62 = conditions: MAPPIT configuration: N-N; pair source set: Curagen_high_conf
# ktub = conditions: MAPPIT configuration: N-N; pair source set: Curagen_high_conf
# mira = conditions: pair source set: Lit-BM-16
# 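Also: HEK293T cells with Epo stimulation, STAT-responsive firefly luciferase reporter, fold induction versus unstimulated cells divided by the larger fold induction of two negative controls lacking either bait or prey.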
binder,measurement,setting,value
B1,MAPPIT interaction score,PGRP-LC; MAPPIT configuration: N-C,-0.131 (inactive)
same,MAPPIT interaction score,PGRP-LC; MAPPIT configuration: N-N,2.43 ± 0.6
B2,MAPPIT interaction score,PCID2,0.0886 (inactive)
B3,MAPPIT interaction score,Pc; MAPPIT configuration: N-C,1.11 (inactive)
same,MAPPIT interaction score,Pc; MAPPIT configuration: N-N,-0.137 (inactive)
B4,MAPPIT interaction score,Past1,0.0235 (inactive)
same,MAPPIT interaction score,Rm62,-0.368 (inactive)
same,MAPPIT interaction score,ktub,-1.3 (inactive)
same,MAPPIT interaction score,mira; MAPPIT configuration: N-C,1.17 (inactive)
same,MAPPIT interaction score,mira; MAPPIT configuration: N-N,-0.252 (inactive)
